Among the data in ChEMBL document CHEMBL3988442, “University of Dundee, Small-Polar-MMV Screening Library” (2021) are Percent Effect values, retold here.

The target of experiment [1] is T1, Aspartate--tRNA(Asp/Asn) ligase (Mycobacterium tuberculosis (strain ATCC 25618 / H37Rv)) (UniProt P9WFW3). Further: in the data most compounds retested in dose-response had high values.
T1 sequence (whole entry): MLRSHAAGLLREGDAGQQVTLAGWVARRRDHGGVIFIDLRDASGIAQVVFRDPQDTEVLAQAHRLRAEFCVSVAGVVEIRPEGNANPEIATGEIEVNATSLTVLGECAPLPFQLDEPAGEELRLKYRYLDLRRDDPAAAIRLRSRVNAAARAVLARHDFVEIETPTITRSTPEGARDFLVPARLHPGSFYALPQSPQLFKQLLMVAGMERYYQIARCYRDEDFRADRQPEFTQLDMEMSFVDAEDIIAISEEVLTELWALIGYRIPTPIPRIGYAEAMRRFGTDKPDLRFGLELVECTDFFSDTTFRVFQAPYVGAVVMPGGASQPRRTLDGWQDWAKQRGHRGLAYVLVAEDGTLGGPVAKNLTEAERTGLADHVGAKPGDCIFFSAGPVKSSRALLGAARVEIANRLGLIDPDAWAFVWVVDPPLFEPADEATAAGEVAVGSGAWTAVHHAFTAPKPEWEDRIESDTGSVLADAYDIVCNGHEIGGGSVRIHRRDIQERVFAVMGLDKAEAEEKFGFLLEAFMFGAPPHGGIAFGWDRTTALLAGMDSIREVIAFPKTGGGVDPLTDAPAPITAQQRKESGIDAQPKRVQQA
Description: Assay for Asp RNA synthetase-1 from Mycobacterium tuberculosis. Set-up: scale not given: direction of the effect not stated beside the values. As to conditions: 30 µM. The class given is functional.

For experiment [2], the target named is Shiga toxin 2 (Escherichia coli O157:H7) (UniProt P09385+P09386). Briefly: E. coli 0.157:H7 Shiga Toxin SOP - stx2 screening assay. More on the design: scale not given: direction of the effect not stated beside the values. The class given is functional. As to conditions: 30 µM.

Turning to `Cc1ccc(N2CCCC(NCc3cscn3)C2)nn1` (centres undefined), the Percent Effect amounted to 10.3% in experiment [1] and 15.1% in experiment [2].

On to `CCN(CC1CCCO1)C(=O)Nc1cc(OC)c(OC)cc1C` (centres undefined), for which the Percent Effect in experiment [1] is -2.8%; in experiment [2], -9.12%.

`CN(Cc1ccco1)[C@@H]1CN(Cc2ccco2)[C@@H]2CCCO[C@H]12`: the Percent Effect in experiment [1] was -1.66%; in experiment [2], 0.222%.

For `N#Cc1ccc(OCCCN2CCc3cncnc3C2)cc1`, the values for the Percent Effect in experiment [1] and in experiment [2] were -3.6% and -20.7%, respectively.

`COc1ccc(CNC(=O)NC(C)Cn2cccn2)cc1O` (centres undefined): the Percent Effect in experiment [1] was -1.61%; in experiment [2], 17.6%.

On to `Fc1ccc(CN2CCC(c3n[nH]c4ncccc34)CC2)cc1F`, for which the Percent Effect stood at 5.4% in experiment [1] and 15.2% in experiment [2].

`NC(=O)CN1CCCN(C(=O)c2ccn(-c3cccc(F)c3)n2)CC1`: the Percent Effect in experiment [1] was 5.51%; in experiment [2] it was -6.78%.

As for `CCc1noc(CN(C)Cc2ccc(N3CCCCC3)cc2)n1`, the Percent Effect is -2.17% in experiment [1] and -19.3% in experiment [2].

With `CCNc1cc2c(nn1)CCN(C(=O)c1ccc(NC3CC3)nc1)C2`, the Percent Effect was -0.723% in experiment [1] and 2.8% in experiment [2].

Take `CCCNC(=O)CN1CCN(Cc2csc(C(C)(C)C)n2)CC1`: the Percent Effect in experiment [1] is -3.03%; in experiment [2], 11.1%.

As to `Cc1nc(CN2CCN(C(=O)c3cc(C4CC4)on3)CC2)cs1`, the values for the Percent Effect in experiment [1] and in experiment [2] were -5.68% and 24.9%, respectively.

As for `CCCOc1ccc(NC(=O)NCCC(=O)N(C)C)cc1Cl`, the Percent Effect in experiment [1] is 1.09%; in experiment [2], -67.2%.

For `CC1c2ncc(Cn3cncn3)n2CCN1C1CCOCC1` (centres undefined), the values for the Percent Effect in experiment [1] and in experiment [2] were 2.5% and -1.95%, respectively.

For `CCc1nc(CN(C)C2CCN(CCNS(=O)(=O)CC)C2)no1` (centres undefined), the Percent Effect in experiment [1] is 5.16%; in experiment [2], -60.5%.

With `N#Cc1ccc(CNC(=O)NC2CCN(CC(F)F)CC2)cc1`, the Percent Effect in experiment [1] is -4.22%; in experiment [2], -8.96%.

In the case of `COCC1CN(Cc2ccc(C)o2)Cc2ncn(CC3CC3)c21` (centres undefined), the Percent Effect in experiment [1] is -3.92%; in experiment [2], -13.7%.

As to `Cc1cc(F)cc(S(=O)(=O)NCCCN2CCC(O)CC2)c1`, the Percent Effect in experiment [1] is 4.04%; in experiment [2], -67.2%.

Consider `COCc1ccccc1C(=O)N1CCCC(n2nc(C)cc2C)C1` (centres undefined), for which the Percent Effect in experiment [1] is -2.97%; in experiment [2] it was -10.9%.

Regarding `COCCN(Cc1ccc(F)cc1Cl)C(=O)c1cccc[n+]1[O-]`, the Percent Effect is -4.34% in experiment [1] and 0.846% in experiment [2].

As for `Cc1cnn(CC2CCCN2C(=O)c2cccc(CC#N)c2)c1` (centres undefined), the Percent Effect was -1.43% in experiment [1] and 8.24% in experiment [2].

For `O=C(Cn1c(=O)n(Cc2ccco2)c2ncccc21)NC1CCCCC1`, the results for the Percent Effect in experiment [1] and in experiment [2] were -3.2% and -5.4%, respectively.

For the molecule `CC(=O)N1CCOC2(CCN(C(=O)c3cnoc3C)CC2)C1`, the Percent Effect in experiment [1] is -1.11%; in experiment [2], 4.56%.

For the molecule `CN1CCOC(CNCc2cccc(OCC(F)(F)F)c2)C1` (centres undefined), the values for the Percent Effect in experiment [1] and in experiment [2] were -2.34% and 2.68%, respectively.

`Cc1cc(C(=O)N2CCc3nnc(N)cc3C2)c(C)n1C1CC1`: the Percent Effect in experiment [1] is 7.93%; in experiment [2], -1.08%.

For `COCC(=O)N1CC[C@@H](N2CCOCC2)[C@@H]1Cc1ccccc1`, the Percent Effect in experiment [1] is 9.38%; in experiment [2] it was -28.8%.

Take `COc1ccc(-c2nc(CN3CC(n4cc(C)cn4)C3)no2)cc1`: the Percent Effect was 6.9% in experiment [1] and -20.1% in experiment [2].

For the molecule `CCc1nc(C2CCCN(C(=O)c3cccc4cn[nH]c34)C2)no1` (centres undefined), the Percent Effect was 4.75% in experiment [1] and 29.8% in experiment [2].

`Cn1ccnc1-c1cccc(NC(=O)NCCCO)c1`: the Percent Effect in experiment [1] is -2.56%; in experiment [2] it was -54.8%.

`c1ccc(NCc2cn3c(n2)CN(Cc2cccnc2)CC3)nc1`: the Percent Effect in experiment [1] is -1.64%; in experiment [2], -39.5%.

On to `Cc1ccc(-c2nnc(CNCCn3cc(C)cn3)o2)cc1`, for which the Percent Effect was 2.15% in experiment [1] and -42% in experiment [2].

Turning to `O=C(NCc1cc[nH]n1)N(CCCO)C1CCc2ccccc21` (centres undefined), the Percent Effect in experiment [1] came out at 1.93%; in experiment [2], 0.536%.

As for `CC(=O)N1CC[C@@H]2CN(C(=O)c3ccco3)CCO[C@@H]2C1`, the Percent Effect in experiment [1] is 4.25%; in experiment [2], -3.17%.

As for `COc1ccc(OC)c(-c2nc(CN(C)Cc3nncn3C)c(C)o2)c1`, the values for the Percent Effect in experiment [1] and in experiment [2] were 5.61% and -20.1%, respectively.

In the case of `Cc1ccc(CN2CC[C@H]3OCC[C@@H](C(=O)NC4CC4)[C@@H]3C2)o1`, the figures for the Percent Effect in experiment [1] and in experiment [2] were 4.6% and -6.37%, respectively.

On to `CCOCC1CC2(CCN(C(=O)c3ccccc3F)CC2)CO1` (centres undefined), for which the results for the Percent Effect in experiment [1] and in experiment [2] were 3.1% and 5.12%, respectively.

Take `CCc1nnsc1C(=O)N1CCCN(Cc2cnn(C)c2)CC1`: the figures for the Percent Effect in experiment [1] and in experiment [2] were 3.06% and 7.82%, respectively.

For `CCn1cc(NC(=O)C2CCN(CCOC(C)C)CC2)cn1`, the Percent Effect stood at 2.5% in experiment [1] and 17.1% in experiment [2].

As for `CC(C)c1nn(C)c(Cl)c1CNC1CCOc2ccccc21` (centres undefined), the Percent Effect in experiment [1] worked out at 1.57%; in experiment [2], 27.5%.

Turning to `Cn1ccc(-c2cc(C(=O)N3CCOCC3)c3ccccn23)n1`, the Percent Effect in experiment [1] is 3.13%; in experiment [2], -17.8%.

For `COCCC(=O)N1CCN(CCN(C)C)c2ncccc2C1`, the Percent Effect was 4.55% in experiment [1] and -25.6% in experiment [2].

For the molecule `Cc1ccc(-c2nc(CN3CCc4nn(C)c(=O)cc4C3)co2)cc1`, the Percent Effect in experiment [1] was 40.1%; in experiment [2], -3.75%.

`COc1ccc(F)cc1C(C(=O)O)N1CCSCC1` (centres undefined): the Percent Effect in experiment [1] came to 4.05%; in experiment [2], 9.21%.

`CC(C)c1ncncc1C(=O)NCCN1CCCS1(=O)=O`: the Percent Effect in experiment [1] is -2.86%; in experiment [2], 6.66%.

As for `COc1ccnc(N2CCN(C(=O)CN3CCCC3=O)CC2)n1`, the Percent Effect in experiment [1] was -1.88%; in experiment [2], 13.5%.

On to `CNC(=O)c1ccc(OC2CCN(S(C)(=O)=O)CC2)c(Cl)c1`, for which the Percent Effect in experiment [1] is -0.864%; in experiment [2] it was -64.7%.

For `CN(CCCOc1ccccc1)C(=O)CN1CCc2cncnc2C1`, the Percent Effect in experiment [1] was found to be 5.73%; in experiment [2] it was 9.42%.

`CS(=O)(=O)N1CCC(Oc2cnccn2)CC1`: the Percent Effect in experiment [1] was -0.656%; in experiment [2], -5.3%.
